# hgDAF12 agonist = agonists of H. glycines DAF-12 nuclear receptor; HEK293 GAL4-hgDAF12 UAS-luciferase reporter, agonist luminescence; normalized to butyrate control; 370,000 tested, 1.8% active; AID 687014; activation, % at 6.8 µM;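 active = activation above a cutoff set at the mean of all screened compounds plus 3 SD, cut at about 10% in these data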;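 note: 0% = DMSO wells and 100% = sodium butyrate wells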
# DAX1 inh-1 = inhibitors of DAX1 repression of SF-1 activated StAR promoter | HEK293T StAR-luciferase reporter, SF-1/DAX-1 repression relief | inhibition, % at 6.8 µM | 370,000 tested, 1.1% active;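 active = inhibition above the mean over all tested compounds plus 3 SD, cut at about 3.6% in these data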;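 note: 0% = DAX-1 cells with DMSO and 100% = cells lacking DAX-1 with DMSO; higher inhibition means more luminescence from relief of DAX-1 repression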
# ssDAF-12 act = activates DAF-12 receptor from parasite S. stercoralis. HEK293 ssDAF-12/GRIP1 lit1-tk-luc reporter, luminescence; % of 3 µM dafachronic acid response. activation, % at 6.8 µM. 370,000 tested, 1% active;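 active = activation above the mean over all tested compounds plus 3 SD, cut at about 0.9% in these data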;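 note: 0% = DMSO-only wells and 100% = 3 µM delta7-dafachronic acid wells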
# DAX1 inh-2 = inhibits human nuclear receptor DAX1. 340,000 tested, 0.99% active. HEK293 Gal4-DAX1 luciferase reporter, luminescence. P51843. inhibition, % at 6.75 µM;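 active = inhibition above the mean over all tested compounds plus 3 SD, cut at about 4.2% in these data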;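 note: 0% = DAX1-transfected cells with DMSO and 100% = empty-vector control cells with DMSO; inhibition shows as a rise in luminescence from relieved DAX1 repression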
# hcDAF-12 act = H. contortus DAF-12 activation, primary screen. 370,000 tested, 1.4% active. activation, % at 6.8 µM. AID 652067. HEK293 hcDAF-12 lit1-tk-luc reporter, luminescence; 0% DMSO, 100% Δ7-dafachronic acid;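 active = activation above the mean of all tested compounds plus 3 SD, cut at about 5.5% in these data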;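 note: 100% = response to 3 µM Δ7-dafachronic acid high control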
# hgDAF12 ag = hgDAF-12 agonism, confirmation assay. shares compounds with hgDAF12 agonist. HEK293 GAL4-hgDAF12 luciferase reporter, agonist mode; percent of butyrate response. activation, % at 6.8 µM. 3,300 tested, 80% active. AID 743050;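 active = mean activation over triplicate wells above the hit cutoff derived from the earlier primary screen, cut at about 11% in these data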;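 note: 0% = DMSO low control and 100% = 2 mM sodium butyrate high control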
# LXR ag 2 = counter-screen for DAF-12 agonists: agonists of human LXR-beta; shares compounds with hgDAF12 agonist; HEK293 Gal4-LXR luciferase reporter, 24 h; activation, % at 6.8 µM; AID 743051; 3,300 tested, under 10 active;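 active = mean activation of the triplicate above a set limit carried over from the primary screen, none filed active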
# * marks the source's active call; other numbers are inactive results; / = no result shown. Sampled rows, rich in hits. Any-hit rate of the full collection: about 4.1%.
SMILES,hgDAF12 agonist,DAX1 inh-1,ssDAF-12 act,DAX1 inh-2,hcDAF-12 act,hgDAF12 ag,LXR ag 2
COc1ccc(/C=C/C2=Nc3ccccc3NC(C)(C)C2)cc1OC,16*,2,1.0*,3,6,7,0
Cc1nn(Cc2cccc(F)c2)c(C)c1NC(=O)c1ccc(COc2ccccc2Cl)cc1,-6,-1,-3,-3,-4,/,/
Cc1ccccc1NC(=O)Cn1nnc(-c2ccncc2)n1,2,0,0,/,-2,/,/
CSc1ccc(-c2cc(=O)c3ccccc3o2)cc1,18*,3.9*,3.1*,1,10*,18*,1
CC(=O)Nc1cccc(NC(=O)c2ccc(COc3ccccc3)cc2)c1,13*,2,0,1,3,17*,1
CSCC(=O)Nc1nc(-c2ccc3c(c2)OCCO3)cs1,17*,3,0,4,2,14*,1
CCN=C1NC(c2cccc(Cl)c2)C(C(=O)OC)=C(C)N1Cc1ccccc1C(F)(F)F (stereo not drawn),1,-1,-1,/,-1,/,/
Nc1ccc2ccc(NS(=O)(=O)N3CCCCC3)cc2c1,-3,-3,-1,/,-2,/,/
COc1ccc(/C=C/S(=O)(=O)NCC(C)C)c(CNC(=O)OC(C)(C)C)c1,-3,0,-2,/,-3,/,/
CCOC(=O)Nc1cc(=O)c([N+](=O)[O-])c(N)[nH]1,-2,1,-1,/,-1,/,/
CCCC[C@H]1C2CC(OC(=O)Nc3ccc(F)cc3)C(C2)[C@H]2CCCCN21 (stereo partly drawn),0,-1,0,/,-1,/,/
Cc1nc2cc(NC(=O)Nc3cccc4ccccc34)ccc2n1C,18*,3,0,2,2,12*,1
Cc1nn(-c2ccc(F)cc2)c(Cl)c1/C=N/NC(=O)c1cccs1,15*,2,0,2,0,6,0
NC(=O)c1cccnc1Nc1cccc([N+](=O)[O-])c1,14*,3,0,4.3*,3,9,0
COC1=C[C@H](C(=O)NCc2ccc(Br)cc2)C(C)C(c2ccccc2)CC1=O (stereo partly drawn),-2,0,-1,/,1,/,/
Cc1cccc(NC(=S)NNC(=O)c2sccc2C)c1,13*,2,0,3,3,6,0
